# Measured values as given in PubChem BioAssay (NCATS).
# Records with an inconclusive call do not appear. Entries that show only a call come without a potency. A number with no mark means an inactive call. Calls of active or inactive are those of the source. The call rests on the fitted dose curve; in most records, active means well fitted inhibition curve with a large enough effect; inconclusive means small, poorly fitted or top-dose-only effect; inactive means flat fitted curve, though single readings scatter.
# Key:
# [1] = qHTS profiling for inhibitors of Plasmodium falciparum proliferation (AID 504749); further: nearly all actives have a fitted effect of over 60% in size; conditions: P. falciparum in erythrocytes, SYBR Green DNA, 72 h
# Procedure, shortened: (§1)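 Parasite proliferation within erythrocytes, 72 h exposure. Endpoint: SYBR Green I fluorescence after overnight lysis at room temperature. Controls: 0.29 uM artemisinin, DMSO.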
# 3D7 = assay: as above; conditions: P. falciparum in erythrocytes, SYBR Green DNA, 72 h; series mostly up to 28.7 µM
# Procedure, shortened: as §1
# 7G8 = assay: as above; conditions: P. falciparum in erythrocytes, SYBR Green DNA, 72 h; series mostly up to 28.7 µM
# Procedure, shortened: as §1
# AA1029 = assay: as above; conditions: P. falciparum in erythrocytes, SYBR Green DNA, 72 h; series mostly up to 28.7 µM
# Procedure, shortened: as §1
# [2] = at 28.7 µM (top of the series), parasite line A
# [3] = at 28.7 µM (top of the series), parasite line B
# Potency means the concentration at half of the fitted maximal effect.
Compound,"activity, negative = inhibition [1, 2]","activity, negative = inhibition [1, 3]",Potency (3D7),Potency (7G8),Potency (AA1029),Potency ([1]; parasite line A),Potency ([1]; parasite line B),"activity, negative = inhibition ([1]; at 12.8 µM (top of the series), parasite line A)","activity, negative = inhibition ([1]; at 12.8 µM (top of the series), parasite line B)"
O=C(COc1ccc(Cl)cc1)N1CCN(Cc2ccc3c(c2)OCO3)CC1,11%,10.8%,inactive,inactive,inactive,–,–,–,–
CN(C)/N=N/c1nc[nH]c1C(N)=O,8.05%,1.17%,inactive,inactive,inactive,–,–,–,–
O=C1OC(c2ccc(O)cc2)(c2ccc(O)cc2)c2ccccc21,-7.68%,10.2%,inactive,inactive,inactive,–,–,–,–
C[C@]12CCC(=O)C=C1CC[C@H]1[C@@H]3CC[C@](O)(C(=O)CO)[C@@]3(C)C[C@H](O)[C@@]12F,4.53%,9.81%,inactive,inactive,inactive,–,–,–,–
CC(C)(CO)[C@@H](O)C(=O)NCCCO,10.4%,-1.02%,inactive,inactive,inactive,–,–,–,–
Cc1cc(=O)n(-c2ccccc2)n1C,5.57%,10.3%,inactive,inactive,inactive,–,–,–,–
O=C(Nc1ccc(Cl)c(Cl)c1)C1CC1,-11.1%,-1.73%,inactive,inactive,inactive,–,–,–,–
Oc1ccc(Cl)cc1Sc1cc(Cl)ccc1O,0.98%,-24.8%,inactive,12600 nM (active),inactive,–,–,–,–
CC(C)(C)CC(C)(C)c1ccc(O)c(Cc2ccc(Cl)cc2Cl)c1,–,–,2240 nM (active),447 nM (active),891 nM (active),2000 nM (active),562 nM (active),–,–
C1CCc2nnnn2CC1,11.2%,0.626%,inactive,inactive,inactive,–,–,–,–
CCN(CC)C(=O)N1CCN(C)CC1,–,–,inactive,inactive,inactive,–,–,5.24%,18.6%
